Assay results from PubChem BioAssay (NCI).
About 83,000 compounds went through this panel and 20% of them were active in at least one assay; those are over-represented in the sample as a whole.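 Single-dose data. Exposure time 48 hours. Values below 10 considered active.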 Calls of active or inactive are those of the source.

What follows are compounds tested on UACC-62 melanoma (assay: NCI-60 one-dose screen, 48 h (100 = growth as untreated, 0 = no growth, -100 = all killed)). Settings: 10 µM unless noted.
Experimental: Growth inhibition of the UACC-62 human tumor cell line is measured as a screen for anti-cancer activity. Cells are grown in 96 well plates and exposed to the test compound for 48 hours. Compounds are tested at a single concentration, which is 10^-5 M for most compounds. The reported endpoint is percent growth (GI% or GIPRCNT), where numbers from 0 - 100% represent growth inhibition, and numbers from -100% - 0 represent cell death. For example, a value of 40 represents 60% growth inhibition. A value of 0 means no net growth occurred over the course of the experiment. A value of -40 indicates 40% of cells at the beginning of the experiment died by the end of the experiment. A value of -100 means all cells are dead at the end of the experiment.
NCI-60 Human Tumor Cell Lines Screen was performed using the standard one-dose NCI protocol, which is described in more detail at https://dtp.cancer.gov/discovery_development/nci-60/default.htm.
Compounds with GIPRCNT values below 10 were considered active. Activity score was based on GIPRCNT using the following formula: […]
Score is 0 for GIPRCNT values of 100 or above, 50 for GIPRCNT values of 0, and 100 for GIPRCNT values of -100.
For `O=C(O)c1cccc(N/C=C/C(=O)c2cc3cc(Br)ccc3oc2=O)c1`, the growth was 94.2% (inactive).
`CCN1C(=S)N(CC)C2C1NC(=S)N2/N=C/C=C/c1ccccc1OC` (stereo not given) was tested, and the growth was 23.5% (inactive).
With `COc1cc2c(c(OC)c1OC)C(=O)CC(c1cccc(NC(=O)c3ccccc3Br)c1)O2` (stereo not given) the growth was 72.2% (inactive).
For `CCCC(O)Cn1ncc(C(=O)OCC)c1NC(=O)NCc1cccc(F)c1` (stereo not given), the growth was 97.1% (inactive).
For `CC(=O)c1c(Nc2ccc(F)c(F)c2F)[nH]c2c(F)cc(F)cc2c1=O`, the growth was -27.9% (active).
With `Cc1ccc(-c2nc(C#N)c(S(=O)(=O)NCCO)o2)cc1` the growth was 60.3% (inactive).
`CC/C(Cc1ccccc1)=C(\c1ccc(OCCN2CCCCCC2)cc1)c1ccc(OC(=O)NCc2ccccc2)cc1` was tested, and the growth was 75.3% (inactive).
In the case of `CC(C)(CO)N(CCO)CCO`, the growth is reported as 101% (inactive).
With `COc1cc2c(/C=C3\C(=O)Nc4ccccc43)c(C(=O)O)[nH]c2cc1C` the growth was 84.3% (inactive).
For `Nc1c(C(=O)Nc2cccc3ncccc23)sc2nc3c(cc12)C(=O)CCC3`, the growth was 17.8% (inactive).
With `CCOC(=O)c1c(C)nc2ccccc2c1/C=C/c1ccc(OC)cc1` the growth was 45.7% (inactive).
`Cc1cccc(N2CCN(C(=S)c3ccc4c(c3)OCO4)CC2)c1` was tested, and the growth was 29.1% (inactive).
In the case of `CC(C)CSc1oc(-c2ccccc2)nc1S(=O)(=O)c1ccccc1`, the growth is reported as 66.9% (inactive).
`Cc1ccc(C)c(-n2c(-c3ccc(Br)cc3)csc2=NC(=O)c2ccccc2F)c1` was tested, and the growth was 60.7% (inactive).
For `NC(=O)c1c(NC(=O)c2ccc(Cl)cc2)sc2c1CCC(=O)C2`, the growth was 61.9% (inactive).
In the case of `CC12CCC(/C(=C/NNc3ccc([N+](=O)[O-])cc3[N+](=O)[O-])C1=O)C2(C)C` (stereo not given), the growth is reported as 64.5% (inactive).
For `Cc1ccc(C(=O)c2ccc(CC(=O)N/N=C/c3ccc(O)cc3O)n2C)cc1`, the growth was 29.8% (inactive).
`O=C(CN1C(=O)NC2NC(=O)NC21)N/N=C/c1ccc(Cl)cc1Cl` (stereo not given) was tested, and the growth was 99% (inactive).
`COc1cc(C2C3=C(COC3=O)N(CCO)c3cc4c(cc32)OCCO4)cc(OC)c1OC` (stereo not given) was tested, and the growth was 6.33% (active).
In the case of `CCOC(=O)Nc1nc2ccc(SCC(C)C)cc2s1`, the growth is reported as 17.3% (inactive).
For `CCN(CC)c1ccc(N2C(=O)/C(=C/c3cccs3)SC2=S)cc1`, the growth was 80.8% (inactive).
In the case of `CCOC(=O)c1c2c(n3c1NCC3)-c1ccccc1C2=O`, the growth is reported as 98.6% (inactive).
For `COc1ccc2nc3cc(Cl)ccc3c(NCCN)c2c1`, the growth was -71.2% (active).
For `COc1ccc(C2=NN(C(C)=O)C(c3ccc(Oc4ccnc5cc(Cl)ccc45)c(OC)c3)C2)cc1` (stereo not given), the growth was 54.7% (inactive).
`O=C(CCC(=O)c1nc2ncccc2[nH]1)NN1C(=O)CSC1c1ccc(Cl)cc1` (stereo not given) was tested, and the growth was 90.3% (inactive).
With `Clc1nn2c(Cn3cnc4c(NCc5ccccc5)ncnc43)nnc2c2ccccc12` the growth was 22.4% (inactive).
For `C#CCOc1ccc2ncnc(Nc3cccc(NC(=O)CCl)c3)c2c1`, the growth was 60.6% (inactive).
`CN(C)c1ccc(/C=C/C(=O)c2ccc(Nc3nc(Nc4ccc(F)cc4)nc(Nc4ccc(Cl)cc4)n3)cc2)cc1` was tested, and the growth was 75.2% (inactive).
In the case of `O=C1OCC2=C1C(c1cccc(C(F)(F)F)c1)c1cc3c(cc1N2CCO)OCO3` (stereo not given), the growth is reported as 48.4% (inactive).
With `COC(=O)c1nc(-c2ccccc2)oc1S(=O)(=O)N1CCC(C(N)=O)CC1` the growth was 79.6% (inactive).
`CCN=C1C=CC(=C(c2ccc(N(C)C)cc2)c2ccc(N(C)C)cc2)c2ccccc21` was tested, and the growth was -38% (active).
In the case of `COc1ccc2nc(Cl)c(/C=C/C(=O)c3ccc(NC(=O)CSc4nnc(-c5ccc(Cl)c(Cl)c5)n4-c4ccccc4)cc3)cc2c1`, the growth is reported as 86.2% (inactive).
In the case of `C#CCOc1cccc(-c2ncc3cc(NC(=O)CCl)ccc3n2)c1`, the growth is reported as -6.06% (active).
`COc1cccc(Nc2ccnc3[nH]c4ccc([N+](=O)[O-])cc4c23)c1` was tested, and the growth was 24.2% (inactive).
In the case of `O=C1/C=C/[C@@H](O)[C@@H]2C[C@@H](O)C[C@H]2/C=C/CCC[C@H](CCOCc2ccccc2)O1`, the growth is reported as 6.3% (active).
For `O=C(O)C1CN(c2cccc(Cl)c2)N(c2cccc(Cl)c2)C1=O` (stereo not given), the growth was 88.5% (inactive).
In the case of `NNC(=S)N/N=C/c1ccccn1`, the growth is reported as 20.7% (inactive).
In the case of `O=C(O)c1cn(C2CC2)c2cc(N3CCN(C(=O)N/N=C/c4ccccc4)CC3)c(F)cc2c1=O`, the growth is reported as 95.3% (inactive).
For `S=c1[nH]c2cc(Cl)ccc2o1`, the growth was 96.6% (inactive).
`CS(=O)(=O)Nc1cncc(-c2ccc3ncnc(Nc4ccc(F)c(Cl)c4)c3c2)c1` was tested, and the growth was 34.6% (inactive).
